# Source: PubChem BioAssay
# The list is not random: actives were taken first. Their share in the collection is about 15%.
# DT40 TDP1 CPT: DT40-hTDP1 cell growth loss with CPT; chicken DT40 Tdp1-/-;hTDP1 cells + 20 nM CPT, ATP luminescence, 48 h; Potency, µM (titrated, usually from 46.2 µM), for inactives: at the top dose activity change, negative = growth inhibition, usual class: inhibitors; 12% of 420,000 active; AID 686979; note: nearly all actives have a fitted effect of over 55% in size
#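 Chicken DT40 Tdp1-/- cells complemented with human TDP1, 400 cells/well, exposed to compounds plus 20 nM camptothecin for at least 48 h at 37 C; viability read as ATP content by CellTiter-Glo luminescence.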
# DT40 TDP1 no CPT: qHTS for Inhibitors of human tyrosyl-DNA phosphodiesterase 1 (TDP1): qHTS in cells in absence of CPT; Potency, µM (doses to about 46.2 µM), for the others: at the highest dose activity change, negative = growth inhibition, usual class: inhibitors; 15% of 420,000 active; DT40 Tdp1-/- hTDP1 cells, no CPT, ATP luminescence, 48 h; note: nearly all actives have a fitted effect of over 55% in size
#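 Luminescent ATP content (CellTiter-Glo) served as the growth readout. Knockout chicken DT40 cells expressing human TDP1 were exposed to compounds without camptothecin for a minimum 48 hr at 37 °C.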
# RORgamma inh: inhibitors of mouse ROR gamma transcriptional activity | P51450 | Drosophila S2 Gal4-RORgamma UAS-luciferase reporter, 20 h | Potency, µM (titrated, usually from 53.6 µM), inactives show at the top dose activity change, negative = inhibition, most hits filed as inhibitors | 5.4% of 310,000 active; note: nearly all actives have a fitted effect of over 60% in size
# Target sequence (P51450 whole entry, looked up, the tested form may be a part): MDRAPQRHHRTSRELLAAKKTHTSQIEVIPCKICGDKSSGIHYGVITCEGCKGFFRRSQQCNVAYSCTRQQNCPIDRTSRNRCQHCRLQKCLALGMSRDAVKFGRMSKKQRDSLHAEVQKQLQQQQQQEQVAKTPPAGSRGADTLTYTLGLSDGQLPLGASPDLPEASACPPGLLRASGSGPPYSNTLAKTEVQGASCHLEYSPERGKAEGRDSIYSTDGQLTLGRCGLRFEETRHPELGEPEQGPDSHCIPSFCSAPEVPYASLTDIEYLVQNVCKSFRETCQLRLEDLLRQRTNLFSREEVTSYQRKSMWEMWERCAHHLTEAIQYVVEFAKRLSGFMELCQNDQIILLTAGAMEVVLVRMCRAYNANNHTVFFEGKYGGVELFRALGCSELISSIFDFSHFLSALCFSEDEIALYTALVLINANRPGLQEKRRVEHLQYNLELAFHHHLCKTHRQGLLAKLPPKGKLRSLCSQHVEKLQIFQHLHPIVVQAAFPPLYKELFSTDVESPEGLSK
#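 Stably transfected Drosophila Schneider cells are the test system, with ROR gamma fused to Gal4 and luciferase under UAS control; luminescence is read after 20 hr of 700 uM copper sulfate induction at ambient temperature.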
# VP16 counter: inhibits Gal4-VP16 luciferase reporter, ROR gamma counter-screen; Drosophila S2 Gal4-VP16 UAS-luciferase, luminescence, 20 h; Potency, µM (series often up to 53.6 µM), for the others: at the highest dose activity, negative = inhibition, most hits filed as inhibitors; 3.5% of 310,000 active; AID 2546;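 note: Gal4-VP16 expression switched on by copper sulfate through the metallothionein promoter; nearly all actives have a fitted effect of over 50% in size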
# ALOX12 inh: blocks human arachidonate 12S-lipoxygenase. P18054. purified 12hLO, xylenol orange hydroperoxide absorbance. Potency, µM (top dose mostly 108 µM), for inactives: at the top dose activity change, negative = inhibition, usual class: inhibitors. 1.1% of 580,000 active
#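 Purified human 12hLO (150 nM final) in 25 mM Hepes, 0.01% Triton X-100, pH 7.0 was preincubated 15 min at room temperature with compound. Then 40 uM arachidonic acid was added, 30 min. Hydroperoxide was read by Fe-XO absorbance ratio 573/405 nm.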
# ELG1 repair inh: blocks ELG1-dependent DNA repair in HEK293T cells | 2.3% of 330,000 active | HEK293T ELG1-luciferase reporter, luminescence, 16 h; DNA damage induced by 5-fluorouridine | AID 504467 | Potency, µM (highest dose often 46.1 µM), without a hit: at the top dose activity change, negative = inhibition, actives largely listed as inhibitors; note: nearly all actives have a fitted effect of over 55% in size
#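 Quantitative HTS, concentration-response format. 2,000 cells/well co-treated with 5-fluorouridine and compound, 16 hr in 5% CO2 at 37 °C; ONE-Glo luminescence read after 30 min.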
# * marks the source's active call; other numbers are inactive results; u = inconclusive; x = no result given; [ ] = dose if it differs, or a comment. Calls come from the whole dose curve; as a rule, active = well fitted curve in the direction sought with a large enough effect; inconclusive = small, poorly fitted or top-dose-only effect, or another doubt; inactive = no such curve, though single readings can be large; an effect the other way counts as inactive or inconclusive. % is set by controls: 0 for no effect and ±100 for the full control effect; potency is the fitted concentration of half-maximal effect.
SMILES,DT40 TDP1 CPT,DT40 TDP1 no CPT,RORgamma inh,VP16 counter,ALOX12 inh,ELG1 repair inh
Cc1ccc2cc(CN(Cc3ccccc3)Cc3nnnn3C3CCCC3)c(=O)[nH]c2c1,18µM*,13µM*,-27%,-15%,-31%[57.4 µM],u
Cc1ccc(-c2nn(-c3cc(N4CCNCC4)ccc3[N+](=O)[O-])c(=O)c3ccccc23)cc1,3.7µM*,4.1µM*,-12%,-7%,-17%,-10%
CCOC(=O)c1c(N)n(-c2ccc(C)c(Cl)c2)c2nc3ccccc3nc12,x,x,x,x,-14%,x
COc1ccc(-c2cccc3c2C2CC3CCN2C(=O)OCc2ccccc2)cc1 (centres undefined),u,u,x,x,0%,x
Cc1cccc(OCCCC(=O)Nc2nccs2)c1C,-22%,u,3.2µM*,-2%,-3%,-15%
COc1ccc(-n2nnnc2C2c3ccccc3C(=O)N2C2CCN(Cc3ccccc3)CC2)cc1 (centres undefined),u,16µM*,x,x,-12%,x
CC(C)(C)NC(=O)C(C1CC1)n1c(=O)c(-c2ccccc2)nc2ccccc21 (centres undefined),u,u,x,x,5%,x
O=C(Nc1ccc2oc(-c3ccccc3)nc2c1)c1ccc(F)cc1,x,x,x,x,11%,x
CCN(CC)c1nc2ccccc2nc1C(=O)Nc1ccc(F)c(Cl)c1,x,x,x,x,0%,x
Cc1ccc(NC(=S)Nc2ccc(F)cc2)cc1C,u,u,7.1µM*,7.1µM*,u,u
Cn1c(=O)nc2n(Cc3ccccc3)c3cccc(Cl)c3cc-2c1=O,u,29µM*,-34%,-5%,-25%,14%
Cn1nccc1C(=O)NC1CCCc2c1cnn2-c1cc(F)cc(F)c1 (centres undefined),15µM*,u,u,u,0%,u
CC1CCN(S(=O)(=O)c2ccc(C(=O)OC(C)C(=O)NC3CCCCC3C)cc2)CC1 (centres undefined),0%,u,1%,-2%,84%,3%
Cc1cccc2c(C(=O)N3CCCCC3)cc(-c3ccccc3)nc12,u,u,u,-22%,u,u
Cc1ccc(S(=O)(=O)N2CCCC(Cn3cnc4cccnc43)C2)c(C)c1 (centres undefined),x,x,x,x,-12%,x
CCCNC(=O)c1ccc(N2CCC3(CC2)CC(c2ccccc2)=NO3)c(N)c1,u,u,-27%,-9%,-2%,-17%
COc1cccc(Cn2c(=O)c(C)nc3cnc(OCc4ccccc4)nc32)c1,-23%,18µM*,-7%,-7%,0%,x
C=CCNC(=S)Nc1ccc(F)cc1Cl,x,x,x,x,53%,x
Cc1ccccc1/C=N/NC(=O)Cn1cnc([N+](=O)[O-])n1,-10%,3%,-28%,-2%,6%,18%
COc1cc2c(c3oc(-c4ccccc4)cc(=O)c13)C=CC(C)(C)O2,16µM*,26µM*,-32%,u,u,-7%
COc1ccc(-c2csc(NC(=O)Cn3cnc4c3c(=O)n(C)c(=O)n4C)n2)cc1F,x,x,x,x,-12%,x
CC(=O)N1CCN(C(=O)c2cnc(-c3cccnc3)nc2)CC(O)C1 (centres undefined),x,x,x,x,7%,x
Cc1n[nH]c(C)c1C(=O)CC1(O)C(=O)N(C)c2ccccc21 (centres undefined),x,x,x,x,14%,x
O=C1NCCCc2c1oc1cc(Br)c(O)c(Br)c21,16µM*,u,17%,-2%,u,u
CCCc1cc(=O)c2c(O)ccc(OC)c2o1,0%,-17%,-1%,6%,25µM*,-7%
